From the supplement of paper PMC8728848
The sample as a whole holds a higher share of the strongest signals than the screen did.

Tests used:
Experiment in all cases: glycan array binding signal (z-score within array); higher = stronger binding
Settings in all cases: glycan notation: IUPAC condensed, linker removed
[1] = molecular target: GlcNAc(b1-2)[GlcNAc(b1-6)]Man(a1-6)[GlcNAc(b1-2)Man(a1-3)]Man(b1-4)GlcNAc(b1-4)[Fuc(a1-6)]GlcNAc
How it was run: (§1)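 Columns mapping to the same glycan were averaged after glycan names were converted to IUPAC-condensed notation. The data come from 3228 arrays in the Consortium for Functional Glycomics database, limited to those with an available protein sequence. Binding is reported as a within-array Z-score averaged across arrays of one protein sequence and across linkers.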

GlcNAc(b1-3)Gal(b1-4)Glc = molecular target: GlcNAc(b1-3)Gal(b1-4)Glc
How it was run: as §1

[2] = molecular target: GlcNAc(b1-3)Gal(b1-4)GlcNAc(b1-3)Gal(b1-4)GlcNAc(b1-3)Gal(b1-4)GlcNAc(b1-2)Man(a1-3)[GlcNAc(b1-3)Gal(b1-4)GlcNAc(b1-3)Gal(b1-4)GlcNAc(b1-3)Gal(b1-4)GlcNAc(b1-2)Man(a1-6)]Man(b1-4)GlcNAc(b1-4)GlcNAc
How it was run: as §1

[3] = molecular target: GlcNAc(b1-3)Gal(b1-4)GlcNAc(b1-3)Gal(b1-4)GlcNAc(b1-3)Gal(b1-4)GlcNAc(b1-3)Gal(b1-4)GlcNAc(b1-2)Man(a1-3)[GlcNAc(b1-3)Gal(b1-4)GlcNAc(b1-3)Gal(b1-4)GlcNAc(b1-3)Gal(b1-4)GlcNAc(b1-3)Gal(b1-4)GlcNAc(b1-2)Man(a1-6)]Man(b1-4)GlcNAc(b1-4)GlcNAc
How it was run: as §1

[4] = molecular target: GlcNAc(b1-3)Gal(b1-4)GlcNAc(b1-6)[GlcNAc(b1-3)]Gal(b1-4)GlcNAc
How it was run: as §1

GlcNAc(b1-3)GalNAc = molecular target: GlcNAc(b1-3)GalNAc
How it was run: as §1

[5] = molecular target: GlcNAc(b1-4)GlcNAc(b1-4)GlcNAc
How it was run: as §1

[6] = molecular target: GlcNAc(b1-4)GlcNAc(b1-4)GlcNAc(b1-4)GlcNAc(b1-4)GlcNAc
How it was run: as §1

[7] = molecular target: GlcNAc(b1-4)GlcNAc(b1-4)GlcNAc(b1-4)GlcNAc(b1-4)GlcNAc(b1-4)GlcNAc
How it was run: as §1

[8] = molecular target: Man(a1-3)[Man(a1-6)]Man(b1-4)GlcNAc(b1-4)[Fuc(a1-6)]GlcNAc
How it was run: as §1

[9] = molecular target: Neu5Ac(a2-3)Gal(b1-3)GlcNAc(b1-2)[Neu5Ac(a2-3)Gal(b1-3)GlcNAc(b1-4)]Man(a1-6)[Neu5Ac(a2-3)Gal(b1-3)GlcNAc(b1-2)Man(a1-3)]Man(b1-4)GlcNAc(b1-4)GlcNAc
How it was run: as §1

[10] = molecular target: Neu5Ac(a2-3)Gal(b1-3)[Neu5Ac(a2-6)]GlcNAc(b1-3)[Fuc(a1-3)[Gal(b1-4)]GlcNAc(b1-6)]Gal(b1-4)Glc
How it was run: as §1

[11] = molecular target: Neu5Ac(a2-3)Gal(b1-4)[Fuc(a1-3)]GlcNAc(b1-3)Gal(b1-4)GlcNAc
How it was run: as §1

[12] = molecular target: Neu5Ac(a2-3)Gal(b1-4)[Fuc(a1-3)]GlcNAc(b1-6)[Gal(b1-3)]GalNAc
How it was run: as §1

[13] = molecular target: Neu5Ac(a2-3)[GalNAc(b1-4)]Gal(b1-4)GlcNAc
How it was run: as §1

[14] = molecular target: Neu5Ac(a2-6)Gal(b1-3)GlcNAc(b1-3)[Gal(b1-4)GlcNAc(b1-6)]Gal(b1-4)Glc
How it was run: as §1

[15] = molecular target: Neu5Ac(a2-6)Gal(b1-4)GlcNAc(b1-2)Man(a1-3)Man(b1-4)GlcNAc(b1-4)GlcNAc
How it was run: as §1

[16] = molecular target: Neu5Ac(a2-6)Gal(b1-4)GlcNAc(b1-2)Man(a1-6)[GlcNAc(b1-2)Man(a1-3)]Man(b1-4)GlcNAc(b1-4)GlcNAc
How it was run: as §1

[17] = molecular target: Neu5Ac(a2-6)Gal(b1-4)GlcNAc(b1-3)Gal(b1-4)GlcNAc(b1-3)[Neu5Ac(a2-6)Gal(b1-4)GlcNAc(b1-3)Gal(b1-4)GlcNAc(b1-6)]GalNAc
How it was run: as §1

[18] = molecular target: Neu5Ac(a2-6)Gal(b1-4)GlcNAc(b1-3)Gal(b1-4)GlcNAc(b1-6)[Gal(b1-3)]GalNAc
How it was run: as §1

Neu5Ac(a2-6)GalNAc = molecular target: Neu5Ac(a2-6)GalNAc
How it was run: as §1

[19] = molecular target: Neu5Ac(a2-6)GlcNAc(b1-4)GlcNAc(b1-4)GlcNAc
How it was run: as §1

[20] = molecular target: Neu5Ac(a2-8)Neu5Ac(a2-3)Gal(b1-3)GalNAc(b1-4)[Neu5Ac(a2-8)Neu5Ac(a2-3)]Gal(b1-4)Glc
How it was run: as §1

[21] = molecular target: Neu5Ac(a2-8)Neu5Ac(a2-8)Neu5Ac(a2-3)[Gal(b1-3)GalNAc(b1-4)]Gal(b1-4)Glc
How it was run: as §1

[22] = molecular target: Neu5Ac(a2-8)Neu5Ac(a2-8)Neu5Ac(a2-3)[GalNAc(b1-4)]Gal(b1-4)Glc
How it was run: as §1

B1: Nc3LysM (protein)
chain: QFTVPPDTTAEPNTIKTCTWWHVAGSGDSCTSIASTYGITSEQFARWDMETTDSPKNPSVATACKLTVGNSYCIENNFGQDDPPTPSISSSTLIGTATTSTTASTTTGNGISTPTPIQEGMETATTTTSSGNGITTPTPTQAGMETVGNCDRFHLVKSGDQCGTIASTYGITLANFYSWNPAVGTSCQSLWLDTYVCVRTIGFVPPKTTTTTTKKPTSTTSAGGVATPTPTQPGMETVSGCKKFHKGRGNVSTVASGDQCGTIATRYGISLANFYSWNPAVGSSCQTLWLDYYVCVGR
- glycan array binding signal (z-score) [1]: -0.037
- glycan array binding signal (z-score) (GlcNAc(b1-3)Gal(b1-4)Glc): -0.132
- glycan array binding signal (z-score) [2]: -0.013
- glycan array binding signal (z-score) [3]: -0.036
- glycan array binding signal (z-score) [4]: 0.184
- glycan array binding signal (z-score) (GlcNAc(b1-3)GalNAc): 0.056
- glycan array binding signal (z-score) [5]: 2.52
- glycan array binding signal (z-score) [6]: 17.3
- glycan array binding signal (z-score) [7]: 16.7
- glycan array binding signal (z-score) [8]: 0.04
- glycan array binding signal (z-score) [9]: 0.123
- glycan array binding signal (z-score) [10]: -0.004
- glycan array binding signal (z-score) [11]: 0.009
- glycan array binding signal (z-score) [12]: -0.127
- glycan array binding signal (z-score) [13]: -0.172
- glycan array binding signal (z-score) [14]: -0.162
- glycan array binding signal (z-score) [15]: 0.14
- glycan array binding signal (z-score) [16]: 0.31
- glycan array binding signal (z-score) [17]: 0.111
- glycan array binding signal (z-score) [18]: -0.099
- glycan array binding signal (z-score) (Neu5Ac(a2-6)GalNAc): 0.071
- glycan array binding signal (z-score) [19]: -0.143
- glycan array binding signal (z-score) [20]: -0.231
- glycan array binding signal (z-score) [21]: 0.394
- glycan array binding signal (z-score) [22]: -0.059
